Assay results taken from PubChem BioAssay AID1851 (National Center for Advancing Translational Sciences (NCATS), 2009).
Hit rate of the full screen: of about 16,000 compounds, about 2,600 (16%) were called active. Not shown: some 20% with an inconclusive outcome. Not all results are given here. A number with no mark means an inactive call. Calls follow the shape of the dose curve; as a rule, active = well fitted curve in the direction sought with a large enough effect; inconclusive = small, poorly fitted or top-dose-only effect, or effect the other way; inactive = no such curve, though single readings can be large or run the other way.

Biological target: Cytochrome P450 2D6 (Homo sapiens) (UniProt P10635)
Sequence (P10635 whole entry, looked up): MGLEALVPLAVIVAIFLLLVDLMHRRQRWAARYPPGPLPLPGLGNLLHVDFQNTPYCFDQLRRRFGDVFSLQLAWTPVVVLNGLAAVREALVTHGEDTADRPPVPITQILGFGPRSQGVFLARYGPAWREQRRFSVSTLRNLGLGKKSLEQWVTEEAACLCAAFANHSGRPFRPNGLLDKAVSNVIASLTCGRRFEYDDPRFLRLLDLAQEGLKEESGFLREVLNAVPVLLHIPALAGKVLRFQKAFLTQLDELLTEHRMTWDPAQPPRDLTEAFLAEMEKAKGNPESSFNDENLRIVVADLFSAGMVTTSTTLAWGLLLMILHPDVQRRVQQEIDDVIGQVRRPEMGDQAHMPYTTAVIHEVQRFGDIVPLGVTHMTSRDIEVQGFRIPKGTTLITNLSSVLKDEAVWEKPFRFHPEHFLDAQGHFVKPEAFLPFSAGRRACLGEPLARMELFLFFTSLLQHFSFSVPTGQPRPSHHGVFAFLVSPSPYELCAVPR
Assay: Cytochrome panel assay with activity outcomes
Settings: recombinant CYP, pro-luciferin dealkylation, luminescence, p450-cyp2d6; series mostly up to 57.1 µM
% is scaled to controls: 0 for no effect and ±100 for the full control effect.

Row | Compound | AC50 | activity, negative = inhibition
1 | CCc1nnc(NC(=O)CSc2ncnc3c2cnn3-c2ccc(OC)cc2)s1 | inactive | –
2 | CC(=O)N1CCC2(CC1)CN(Cc1ccccc1)C2 | inactive | –
3 | COCCn1c(=O)c(-c2ccc(OC)cc2)nc2cnc(N3CCOCC3)nc21 | inactive | –
4 | COc1cc(NC(=S)Nc2ccc(S(=O)(=O)N3CCOCC3)cc2)cc(OC)c1OC | inactive | –
5 | CS(=O)(=O)c1ccc([C@H](O)[C@H](CO)NC(=O)C(Cl)Cl)cc1 | inactive | –
6 | CCCCn1c(=N)n(CC(=O)c2ccco2)c2ccccc21 | 708 nM (active) | –
7 | CC(C)CC(C(=O)NCC1CCCO1)N(C(=O)Cn1nnc(-c2ccc(F)cc2)n1)c1ccccc1F (centres undefined) | 20000 nM (active) | –
8 | O=C(c1cc(C(F)(F)F)cc(C(F)(F)F)c1)N1CCC[C@@]2(CCN(c3ncccn3)C2)C1 | inactive | –
9 | C[C@@H](C(=O)Nc1ccc2ccccc2c1)[C@H]1C[C@]1(C)[C@H](NP(=O)(c1ccccc1)c1ccccc1)c1ccccc1 | 794 nM (active) | –
10 | COc1ccc(CNc2nc(-c3c(C)noc3C)nc3ccccc23)c(OC)c1 | inactive | –
11 | O=C(O)C1=CCCNC1 | inactive | –
12 | CCOc1cc(CN2CCN(c3ccc(C(C)=O)cc3)CC2)ccc1OC | inactive | –
13 | COC(=O)N1CC(=O)N(OC)C1c1ccc(Cl)cc1Cl (centres undefined) | inactive | –
14 | Cc1cc2ccccn2c1C(=O)c1ccc(Cl)cc1 | 17800 nM (active) | –
15 | COc1cc(NC(=O)C2CCN(S(=O)(=O)c3cccc4nonc34)CC2)cc(OC)c1 | 562 nM (active) | –
16 | CC[C@H](C(=O)c1cccs1)C(O)(C(F)(F)F)C(F)(F)F | 3160 nM (active) | –
17 | CCOc1ccccc1NC(=O)C1Cc2ccccc2CN1S(C)(=O)=O (centres undefined) | inactive | –
18 | COCCNc1ccnc(-c2ccccc2C)n1 | inactive | –
19 | CCC[C@H](Sc1nc(N)nc2nc[nH]c12)C(=O)O | – | 1.31% [at 11.4 µM]
